Test results published in the supplement of paper PMC12669797.
Values joined by “and” are separate entries in the source; they are usually repeats but may differ in a detail not shown here. Identical values can stand only once. Counter-ions that a name gives are not always drawn. ± gives the standard deviation of the averaged measurements.

Legend:
ES2 = assay: cell viability relative to DMSO control (MTS) (fraction of DMSO control); higher = more viable cells / less growth inhibition; settings: 10 µM; 48 h
Summary of the method: (§1)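 Viability values are fractions of the vehicle-treated control. They come from an MTS assay run per the manufacturer's instructions on TOV-21G and ES2 clear cell carcinoma cells, seeded at 5000 cells per well in 96-well plates. Each compound of a 367-member […] library was added at 10 µM final after 24 h of growth, and the readout was taken after a further 48 h.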

TOV-21G = assay: as above; settings: 10 µM; 48 h
Summary of the method: as §1

SMILES | cell viability (ES2) | cell viability (TOV-21G)
CC(C)(O)/C=C/C(=O)[C@](C)(O)[C@H]1[C@H](O)C[C@@]2(C)[C@@H]3CC=C4[C@@H](C=C(O)C(=O)C4(C)C)[C@]3(C)C(=O)C[C@]12C [Cucurbitacin I] | 0.393 | 0.328
CNc1ccc2oc(C[C@H]3O[C@@]4(CC[C@H]3C)O[C@H]([C@H](C)C(=O)c3ccc[nH]3)[C@H](C)C[C@H]4C)nc2c1C(=O)O | 0.425 | 0.284
CCC1(c2ccc(N)cc2)CCC(=O)NC1=O (stereo not given) [Aminoglutethimide] | 1.08 | 0.918
O=C(O)c1nn(Cc2ccc(Cl)cc2Cl)c2ccccc12 [Lonidamine] | 0.925 | 1.09
CC[C@@]1(O)C(=O)OCc2c1cc1n(c2=O)Cc2cc3ccccc3nc2-1 [Camptothecin] | 0.527 | 0.267
NC(=S)N/N=C\c1coc2ccccc2c1=O.[Cl][Cu][Cl] [Akt Inhibitor XI] | 1.23 | 0.935
CO/C1=C\C(C)=C\[C@@H](C)[C@@H](O)[C@@H](C)C/C(C)=C/C=C/[C@H](OC)[C@@H]([C@@H](C)[C@@H](O)[C@H](C)[C@@]2(O)C[C@@H](O)[C@H](C)[C@@H](C(C)C)O2)OC1=O [Bafilomycin A1] | 0.467 | 0.395
Cc1sc2c(c1C)C(c1ccc(Cl)cc1)=N[C@@H](CC(=O)OC(C)(C)C)c1nnc(C)n1-2 | 0.502 | 0.305
CN(N=O)c1cc(O)ccc1O [Dephostatin] | 1.14 | 1.02
C[C@H]1CCC/C=C/[C@@H]2C[C@H](O)C[C@H]2[C@H](O)/C=C/C(=O)O1 [brefeldin A] | 0.355 | 0.407
CC1=C2C[C@H]3[C@@H](CC=C4C[C@@H](O)CC[C@@]43C)[C@@H]2CC[C@]12O[C@@H]1C[C@H](C)CN[C@H]1[C@H]2C [cyclopamine] | 0.92 | 0.927
N=C(N)NN [Aminoguanidine, HCl] | 0.55 | 0.337
CN1C(=O)[C@]2(Cc3cn([C@]45C[C@@]67SS[C@@](CO)(C(=O)N6[C@H]4Nc4ccccc45)N(C)C7=O)c4ccccc34)SS[C@@]1(CO)C(=O)N2C [Chetomin] | 0.32 | 0.254
C/C=C(/C)C(=O)O[C@H]1C(C)=C2[C@H]([C@@H]1OC(=O)CCCCCCC)[C@@](C)(OC(C)=O)C[C@H](OC(=O)CCC)[C@@]1(O)[C@H]2OC(=O)[C@@]1(C)O [Thapsigargin] | 0.505 | 0.348
C/C(O)=C(\C#N)C(=O)Nc1cc(Br)ccc1Br | 1.06 ± 0.013 | 1.34 ± 0.19
C[C@H](CCC(=O)O)C[C@H](C)C[C@H](C)C(=O)/C=C(\O)[C@H](C)C[C@H](C)C/C=C/[C@@H](C)[C@@H](O)[C@@H](C)[C@@H](O)C[C@@H]1CC[C@@](C)([C@H]2CC[C@@](C)([C@@H](C)O)O2)O1 [Ionomycin] | 0.54 | 0.501
CC[C@@]1([C@@H]2O[C@@H]([C@H]3O[C@@](O)(CO)[C@H](C)C[C@@H]3C)C[C@@H]2C)CC[C@H]([C@]2(C)CC[C@]3(C[C@H](O)[C@@H](C)[C@@H]([C@@H](C)[C@@H](OC)[C@H](C)C(=O)O)O3)O2)O1 [Monensin] | 0.419 | 0.368
CC(=O)N[C@H]1[C@@H](O[C@@H]2O[C@H](CC(O)[C@H]3O[C@@H](n4ccc(=O)[nH]c4=O)[C@H](O)[C@@H]3O)[C@H](O)[C@H](O)[C@H]2NC(=O)/C=C/CC(C)C)O[C@H](CO)[C@@H](N)[C@@H]1O (stereo not given in full) [Tunicamycin] | 1.19 | 1.03
O[C@H]1[C@H]2[C@H](O)CCCN2C[C@H]1O [Swainsonine] | 0.98 | 0.689
N.N.[Cl][Pt][Cl] [Cisplatin] | 0.794 | 1.09
COC[C@H]1OC(=O)c2coc3c2[C@@]1(C)C1=C(C3=O)[C@@H]2CCC(=O)[C@@]2(C)C[C@H]1OC(C)=O [Wortmannin] | 0.956 ± 0.059 | 0.6 ± 0.027
CC(C)(C)c1cc(C=C(C#N)C#N)cc(Br)c1O | 0.94 ± 0.18 | 1.09 ± 0.034
CC[C@H]1/C=C/C=C/C[C@@H](C)[C@H](O)[C@@](C)(O)C(=O)[C@@H](C)[C@H](O)[C@@H](C)C(=O)[C@@H](C)[C@H](O)[C@@H](C)/C=C/C(=O)O[C@@H]2[C@H](C)[C@H](CC1)O[C@]1(CC[C@H](C)[C@H](C[C@@H](C)O)O1)[C@H]2C [Oligomycin] | 0.67 | 0.535

SMILES | cell viability (ES2) | cell viability (TOV-21G)
O=C1Nc2ccccc2C2(CCN(CCc3ccc(C(F)(F)F)cc3)CC2)O1 | 0.915 | 1.12
C[C@@H]1C[C@@H]([C@H](O)CC2CC(=O)NC(=O)C2)C(=O)[C@@H](C)C1 [Cycloheximide] | 0.547 | 0.373
CN1C(=O)CN=C(c2ccc(Cl)cc2)c2cc(Cl)ccc21 | 1.1 | 0.825
O=C1NC(=O)c2c1c1c3ccccc3n3c1c1c2c2ccccc2n1[C@H]1CC[C@@H]3O1 | 0.973 and 1.25 | 1.01 and 1.24
C=C(C)[C@H]1Cc2c(ccc3c2O[C@@H]2COc4cc(OC)c(OC)cc4[C@@H]2C3=O)O1 [Rotenone] | 0.491 | 0.666
C#CCN(C)C(C)Cc1ccccc1 (stereo not given) [Deprenyl] | 1.12 | 1.01
C[C@]12CCC(=O)C(O)=C1CC[C@@H]1[C@@H]2CC[C@]2(C)C(=O)CC[C@@H]12 [Formestane] | 1.11 | 1.32
CO[C@@H]1C[C@@H](C[C@H]2CC[C@H](C)[C@H]([C@@H](C)C(=O)O)O2)O[C@]2(O[C@](C)([C@H]3CC[C@@](C)([C@@H]4O[C@@H]([C@H]5O[C@@](O)(CO)[C@H](C)C[C@@H]5C)C[C@@H]4C)O3)C[C@H]2C)[C@@H]1C [Nigericin] | 0.437 | 0.344
COC(=O)C1(OC)CC2OC1(C)n1c3ccccc3c3c4c(c5c6ccccc6n2c5c31)C(=O)N(C)C4 (stereo not given) | 1 and 1.11 | 0.914 and 1.01
C[C@@H]1O[C@@H](O[C@H]2C[C@@H](O)[C@]3(CO)[C@H]4[C@H](O)C[C@]5(C)[C@@H](C6=CC(=O)OC6)CC[C@]5(O)[C@@H]4CC[C@]3(O)C2)[C@H](O)[C@H](O)[C@H]1O [Ouabain] | 0.439 | 0.279
CN[C@@H]1C[C@H]2O[C@@](C)([C@@H]1OC)n1c3ccccc3c3c4c(c5c6ccccc6n2c5c31)C(=O)NC4 [Staurosporine] | 0.301 | 0.239
COc1ccc2c3c([nH]c2c1)[C@H](C=C(C)C)N1C(=O)[C@@H]2CCCN2C(=O)[C@@H]1C3 [Fumitremorgin C] | 0.945 | 0.838
CC1=C2C(=O)[C@H]3[C@@H](CC=C4C[C@@H](O)CC[C@@]43C)[C@@H]2CC[C@]12O[C@@H]1C[C@H](C)CN[C@H]1[C@H]2C [Jervine] | 1.04 | 1.64
COc1ccc(C[C@H]2NC[C@H](O)[C@H]2OC(C)=O)cc1 [anisomycin] | 0.394 | 0.372
CC(C)[C@@H]1NC(=O)[C@H](C)OC(=O)[C@@H](C(C)C)NC(=O)[C@@H](C(C)C)OC(=O)[C@H](C(C)C)NC(=O)[C@H](C)OC(=O)[C@@H](C(C)C)NC(=O)[C@@H](C(C)C)OC(=O)[C@H](C(C)C)NC(=O)[C@H](C)OC(=O)[C@@H](C(C)C)NC(=O)[C@@H](C(C)C)OC1=O [Valinomycin] | 0.482 | 0.355
C=C1[C@@H](C)[C@H]2[C@H](Cc3ccccc3)NC(=O)[C@]23[C@H](OC(C)=O)/C=C/[C@@](C)(O)C(=O)[C@@H](C)C/C=C/[C@H]3[C@@H]1O [Cytochalasin D] | 0.498 | 0.472
C[C@H]1O[C@@H](n2cnc3c(N)ncnc32)C[C@@H]1O [2',5'-dideoxyadenosine] | 0.972 | 1.05
C[C@@]12C(=O)OC(=O)[C@]1(C)[C@H]1CC[C@@H]2O1 [Cantharidin] | 0.495 | 0.403
CC(C)(c1ccc(OCC2CO2)cc1)c1ccc(OCC2CO2)cc1 (stereo not given) | 0.975 | 1.27
N[C@@H]1C[C@H]1c1cc(F)cc(F)c1OCc1ccccc1 [S2101 (LSD1 inhibitor II)] | 0.792 | 1.04
O=C1C2CCN(CC2)C1(CO)CO | 1.01 | 1.1
C[C@@]1(CO)[C@H](O)CC[C@@]2(C)[C@H]1CC[C@H]1C[C@@H]3C[C@@]12CC[C@]3(O)CO [Aphidicolin] | 0.419 | 0.869
